From PubChem BioAssay
Hits are enriched below; roughly 2.3% of the tested compounds scored in any of these assays.
DENV2 CPE: inhibitors of DENV2 cytopathic effect, primary screen, cell-based, plate reader, single concentration | DENV2-infected cells, cytopathic effect rescue | CPE inhibition, % at 9.99 µM | hit rate 1.7% among 350,000 | AID 651640, 2012; in the data active = CPE inhibition above about 20%, passing the limit was not always enough; inconclusive = no clear call, values can overlap the other calls; tested in BHK-21 cells
Rtt109 Vps75: inhibitors of C. albicans Rtt109/Vps75 HAT, primary screen, biochemical, ThioGlo CoA-SH fluorescence, plate reader; Histone acetyltransferase RTT109 (Candida albicans (strain SC5314 / ATCC MYA-2876)), …; purified Rtt109/Vps75, 4 h; inhibition, % at 34.9 µM; hit rate 0.16% among 330,000; AID 540336, 2011;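 active = inhibition of at least 50% in every replicate; inconclusive = best replicate reaches 50% inhibition but some replicates fall short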
ERp5 inh: inhibitors of ERp5-driven insulin aggregation, primary screen, biochemical, turbidity, absorbance 650 nm, single point; Protein disulfide-isomerase A6 (Homo sapiens), Q15084; 90 min; inhibition, % at 9.99 µM; hit rate 0.05% among 350,000; AID 651711, 2012;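 active = mean replicate inhibition above about 25%, with every replicate also reaching it, limit read from the data, passing the limit was not always enough; inconclusive = only one of those two criteria met; inactive = neither criterion met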
PDI inh: inhibitors of human PDI, primary screen, biochemical, turbidity, single point, plate reader. PDI insulin aggregation turbidity, A650, 90 min. inhibition, % at 10 µM. Protein disulfide-isomerase (Homo sapiens), P07237. hit rate 0.052% among 350,000. AID 588391, 2011;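 active = mean inhibition across replicates of 30% or more, whatever share of single replicates reach that level; inconclusive = mean inhibition below 30% while every single replicate reaches 30%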
Target sequence (P07237 whole entry, looked up): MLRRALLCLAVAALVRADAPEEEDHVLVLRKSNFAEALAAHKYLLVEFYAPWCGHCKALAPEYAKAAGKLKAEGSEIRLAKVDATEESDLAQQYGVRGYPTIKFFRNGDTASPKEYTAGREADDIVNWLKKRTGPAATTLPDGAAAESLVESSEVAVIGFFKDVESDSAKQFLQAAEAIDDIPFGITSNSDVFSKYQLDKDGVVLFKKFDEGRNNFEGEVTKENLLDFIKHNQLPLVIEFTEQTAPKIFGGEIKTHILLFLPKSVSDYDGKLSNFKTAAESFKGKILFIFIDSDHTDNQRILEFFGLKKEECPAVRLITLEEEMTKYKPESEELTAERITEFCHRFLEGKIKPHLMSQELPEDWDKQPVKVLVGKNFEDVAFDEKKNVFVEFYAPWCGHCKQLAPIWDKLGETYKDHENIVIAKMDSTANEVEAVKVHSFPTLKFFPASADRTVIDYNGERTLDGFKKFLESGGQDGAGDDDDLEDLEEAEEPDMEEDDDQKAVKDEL
SIRT5 block: SIRT5 desuccinylase inhibitors, primary screen, biochemical, fluorescence imaging, single point, set 5. NAD-dependent protein deacylase sirtuin-5, mitochondrial (Homo sapiens), Q9NXA8. Purified SirT5, succinyl-peptide AMC, trypsin-coupled fluorescence. inhibition, % at 15 µM. hit rate 1.1% among 330,000. AID 652115, 2013; in the data active = inhibition above about 15%; inconclusive = no clear call, values can overlap the other calls
Numbers stand for hits; . = inactive; ? = inconclusive; / = no result given; ! = repeats disagree.

SMILES | DENV2 CPE | Rtt109 Vps75 | ERp5 inh | PDI inh | SIRT5 block
N#C[C@@H]1[C@@H](c2ccc(C#Cc3ccc(F)cc3)cc2)[C@H](CO)N1C(=O)C1CCCC1 | 23 | / | . | / | .
CCOc1ncccc1C(=O)OCc1ccc(C(=O)OC)cc1 | . | . | . | . | .
COc1ccc(OC)c(S(=O)(=O)Nc2cc3c4c(c2)CCN4C(=O)CC3)c1 | . | . | . | . | .
COc1ccc(-c2ccc(CN3C(C(C)C)C(=O)N(Cc4cn(CCC5OCCO5)nn4)CCS3(=O)=O)cc2)cc1OC (stereo not given) | . | / | . | . | .
C[C@H]1CN([C@@H](C)CO)C(=O)c2cccc(NC(=O)Nc3ccc4c(c3)OCO4)c2O[C@H]1CN(C)S(=O)(=O)c1ccc(F)cc1 | . | / | . | / | .
COc1ccc(S(=O)(=O)N(C)C[C@@H]2OCCCC[C@@H](C)Oc3ccc(NS(=O)(=O)c4ccc(Cl)cc4)cc3C(=O)N([C@@H](C)CO)C[C@H]2C)cc1 | . | / | . | / | 17
O=C(C[C@H]1C[C@H]2c3cc(NC(=O)Nc4ccc(C(F)(F)F)cc4)ccc3O[C@H]2[C@@H](CO)O1)NCc1ccc2c(c1)OCO2 | . | / | ? | / | .
O=C(C[C@H]1C=C[C@@H](NC(=O)C2CCC2)[C@H](CO)O1)NCc1ccncc1 | . | / | . | / | .
COc1ccccc1C(=O)CSc1nccn1C | . | 54 | . | . | .
C[C@H](CO)N1C[C@H](C)[C@H](CN(C)Cc2ccccc2)Oc2ccc(NS(=O)(=O)c3ccccc3)cc2CC1=O | 55 | / | . | / | .
CCCNC(=O)N1CCC2(CC1)CN(S(C)(=O)=O)[C@H](CO)c1c2c2ccc(OC)cc2n1C | . | / | . | / | .
CN(C)/C=C1\C(=O)ON=C1c1ccccc1 | . | . | . | . | .
CCCNC(=O)N[C@@H]1CC[C@@H](CC(=O)NCCc2ccccc2)O[C@@H]1CO | . | / | . | / | .
CC1(C)CC(=O)C2=C(C1)NC(=O)NC2c1ccccc1Cl (stereo not given) | . | / | . | . | .
COc1cccc(-c2ccc3c(c2)[C@@H]2[C@@H](CCN2C(=O)c2cccc(F)c2)[C@@H](CO)N3)c1 | 28 | / | . | / | .
CO[C@@H]1CC[C@@H]2CCOc3c(C#N)cccc3C(=O)N(C)C[C@@H](OC)[C@@H](C)C(=O)N(C)C[C@@H]1O2 | . | / | . | / | 35
COC(=O)C1=C[C@@H](C(=O)OC)[C@@H]2C3=C(C(=O)[C@@]2(C)NC(=O)c2ccccc2)[C@H](C)n2c(=O)n(C)c(=O)n2[C@@H]3C1 | . | . | . | . | .
COCC(=O)N1[C@H](CO)[C@H](c2ccccc2)C12CN(C(=O)Nc1ccccc1F)C2 | 36 | / | . | / | .
O=C(O)Cc1ccc(NC(=O)c2ccc(NC(=O)C3CC3)cc2)cc1 | 82 | . | . | . | .
CCN(CC)C(=O)[C@H]1C[C@H](CC(=O)NC/C=C(\C)CCC=C(C)C)C(=O)N2CCc3c([nH]c4ccc(Cl)cc34)[C@]12C | . | . | . | . | .
C[C@@H]1CCCCO[C@H](CN(C)C(=O)Cc2ccccc2)[C@@H](C)CN([C@@H](C)CO)C(=O)c2cc(NS(=O)(=O)c3cn(C)cn3)ccc2O1 | 31.4 | / | . | / | .
CO[C@H]1CN(C)C(=O)c2cc(NC(=O)CC(F)(F)F)ccc2OC[C@H](C)N(C(=O)C2CC2)C[C@@H]1C | . | / | 42 | / | .
C=C(C)C(=O)N1CC2(CC(c3cccc(NC(=O)COc4ccc(Cl)cc4)c3)=NO2)C[C@@H]1C(N)=O (stereo not given in full) | 34 | . | . | . | .
C[C@@H]1CN([C@@H](C)CO)C(=O)c2cccc(NS(C)(=O)=O)c2O[C@H]1CN(C)C | . | / | . | / | .
C[C@@H]1CCCCO[C@H](CN(C)Cc2ccc(C(F)(F)F)cc2)[C@@H](C)CN([C@H](C)CO)C(=O)c2cc(NS(=O)(=O)c3ccc(Cl)cc3)ccc2O1 | . | / | . | / | .
SMILES | DENV2 CPE | Rtt109 Vps75 | ERp5 inh | PDI inh | SIRT5 block
CCCC(=O)Nc1ccc2c(c1)C(=O)N(C)[C@H]1CC[C@@H](CC(=O)O)O[C@@H]1CO2 | . | / | . | / | .
C#CCNC(=O)C[C@@H]1C[C@@]2(C(=O)OC)CCCCC=C2N(Cc2cccc3ccccc23)C1=O | 90 | / | . | / | .
C[C@@H]1CCCCO[C@H](CN(C)C(=O)Nc2ccccc2)[C@@H](C)CN([C@H](C)CO)C(=O)c2cc(NC(=O)c3ccncc3)ccc2O1 | . | / | . | / | .
N#Cc1cccc(-c2ccc([C@H]3[C@@H](CO)N4CCCCN(S(=O)(=O)c5ccccc5)C[C@H]34)cc2)c1 | . | / | . | / | 17.9
O=S(=O)(c1ccc2ccccc2c1)N1CCOCC1 | ? | . | . | . | 99.4
CC(Sc1nc2cc(Cl)ccc2s1)C(=O)Nc1cccc(S(=O)(=O)N2CCOCC2)c1 (stereo not given) | 32.9 | . | . | . | .
COCC(=O)N1C[C@@H](C)[C@H](OC)CN(C)C(=O)c2cc(NC(=O)c3ccccc3)ccc2OC[C@@H]1C | . | / | . | / | /
Cc1noc(C)c1NC(=O)Nc1cccc2c1O[C@@H](CN(C)S(C)(=O)=O)[C@@H](C)CN([C@H](C)CO)C2=O | . | / | . | / | .
CC(C)C[C@@H](CN1CCC[C@@H]1CN1C(=O)C(=O)NC[C@@H]1Cc1ccccc1)N1C[C@H](Cc2ccc(O)cc2)N(CCc2ccccc2)C(=O)C1=O | . | . | . | 48 | .
CCS(=O)(=O)N1CCCCN2[C@H](CO)[C@H](c3ccc(-c4ccccc4)cc3)[C@H]2C1 | . | / | . | / | .
CCOc1ccc(NC(=O)Cn2c(=O)n(CC3CCCO3)c(=O)c3ccccc32)cc1 (stereo not given) | . | . | . | . | 15
Cc1ccc(-c2cnc3c(c2)C(=O)N([C@@H](C)CO)C[C@H](C)[C@H](CN(C)Cc2ccccc2C(=O)O)O3)cc1 | . | / | . | / | .
C[C@@H]1CN([C@H](C)CO)C(=O)Cc2cc(NS(=O)(=O)c3ccccc3)ccc2O[C@@H]1CN(C)S(C)(=O)=O | . | / | . | / | .
CC(=O)N1CC(=O)N2[C@H](CO)[C@H](c3ccc(C#Cc4cccnc4)cc3)[C@@H]2C1 | . | / | . | / | .
